Compound activity as filed in PubChem.
This is a sample that favours compounds with a hit; in the whole collection about 4.6% have one here.
ADAM17 inh: ADAM17 inhibitors, primary screen, biochemical, QFRET; Disintegrin and metalloproteinase domain-containing protein 17 (Homo sapiens), P78536; recombinant ADAM17, EDANS/DABCYL FRET peptide cleavage; inhibition, % at 6.95 µM; 0.83% of 370,000 active; AID 720648, 2013;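 active = inhibition above the mean of compounds lying between control limits plus 3 SD, set per campaign, cut at about 8.5% in these data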;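 also: 0% = DMSO-only wells as the low control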
FAS-TE inh: FAS thioesterase domain inhibitors, primary screen, biochemical, fluorescence intensity, uHTS | recombinant FAS-TE, OMFH fluorogenic substrate, fluorescence endpoint | Fatty acid synthase (Homo sapiens), P49327 | 0.67% of 360,000 active | inhibition, % at 15 µM;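 active = compounds whose normalised, plate-corrected inhibition of enzyme fluorescence in the single-dose primary screen is 50% or more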;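 also: 0% = DMSO with enzyme and 100% = substrate without enzyme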
KLK7 zymogen act: proKLK7 zymogen activators, primary screen, biochemical, fluorescence intensity; activation, % at 7 µM; purified proKLK7, EDANS-DABCYL substrate fluorescence; 100% is mature enzyme control, 0% vehicle; 0.9% of 370,000 active;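 active = activation above the mean of all tested compounds plus 3 SD, computed per campaign excluding outliers beyond control limits, cut at about 13% in these data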
ADAM10 inh: human ADAM10 inhibitors, primary screen, biochemical, QFRET, HTS; Disintegrin and metalloproteinase domain-containing protein 10 (Homo sapiens), O14672; recombinant ADAM10, EDANS/DABCYL FRET peptide cleavage, 3 h; inhibition, % at 7 µM; 0.62% of 370,000 active; AID 720582, 2013;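 active = inhibition above a per-campaign cutoff equal to the mean of compounds falling between control-based bounds plus 3 SD, cut at about 20% in these data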;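 also: 0% = DMSO wells while the 100% control is not disclosed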
Target sequence (O14672 214-748 limits assumed): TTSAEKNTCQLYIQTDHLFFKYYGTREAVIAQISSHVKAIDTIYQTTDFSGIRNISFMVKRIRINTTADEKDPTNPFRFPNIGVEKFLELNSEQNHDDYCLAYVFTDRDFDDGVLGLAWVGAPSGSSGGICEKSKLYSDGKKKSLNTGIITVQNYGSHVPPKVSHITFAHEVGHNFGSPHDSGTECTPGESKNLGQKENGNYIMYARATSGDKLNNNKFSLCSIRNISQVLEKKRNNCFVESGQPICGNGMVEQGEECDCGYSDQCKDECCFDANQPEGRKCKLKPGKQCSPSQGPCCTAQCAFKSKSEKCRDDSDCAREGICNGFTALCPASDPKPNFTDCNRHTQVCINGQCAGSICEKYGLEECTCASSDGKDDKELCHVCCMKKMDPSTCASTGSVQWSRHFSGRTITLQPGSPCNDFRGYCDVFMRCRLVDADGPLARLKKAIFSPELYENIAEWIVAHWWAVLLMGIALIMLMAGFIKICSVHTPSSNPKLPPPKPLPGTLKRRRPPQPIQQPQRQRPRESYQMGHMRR
GRIN3A LBD mod: binders of NR3A ligand-binding domain, primary screen, biophysical, differential scanning fluorimetry, uHTS; 2.5% of 340,000 active; Tm shift relative to glycine control, % at 25 µM; AID 1259313, 2017; NR3A LBD differential scanning fluorimetry, Tm shift; 0% = protein alone, 100% = glycine-bound protein;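 active = melting temperature shift of at least 10% of the positive control shift, at one fixed dose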
Active calls of the source: *; . = no result shown.

SMILES	ADAM17 inh	FAS-TE inh	KLK7 zymogen act	ADAM10 inh	GRIN3A LBD mod
Cc1ccc(C(CC(=O)N2CCCCC2)c2ccccc2)c(O)c1C (centres undefined)	0.6	3.6	-0.2	2.8	13.4*
COc1ccccc1C(=O)Nc1ccnn1C1CCN(C/C=C/c2ccccc2)CC1	-11.0	-2.9	-0.1	-2.9	12.6*
CC(=O)N1CCc2cc(S(=O)(=O)NCCC(=O)N(C)Cc3ccccc3F)ccc21	-3.5	.	0.2	-13.0	.
C=CCN(C(=O)[C@@H](C)[C@@H](O)c1ccc2ccccc2c1)c1ccccc1	-2.5	.	-0.6	1.4	.
Cc1ccc2nc(-c3ccc(NC(=O)CN4C(=O)NC(C)(c5ccc(OC(F)F)cc5)C4=O)cc3)sc2c1 (centres undefined)	-57.7	-1.9	-25.2	-179.5	34.6*
Cc1cccc(NC(=O)c2cc(-c3cc(C)ccc3O)n[nH]2)c1	3.3	-8.5	-1.0	-1.1	30.0*
Nc1c(S(=O)(=O)c2cccs2)c2nc3ccccc3nc2n1/N=C/c1cccc(O)c1	-9.2	20.5	0.3	-13.3	28.2*
Oc1ccc2ccccc2c1CN1CCOCC1	-26.7	-6.5	-2.2	-80.6	3.7
CC(=O)c1cc(-c2cccc(Cl)c2O)c(=O)n2c1CCC2	-7.4	.	-0.4	-8.7	.
COc1ccc(-c2cc(-c3ccccc3)nc(SCC(=O)Nc3ncc(C)s3)c2C#N)cc1	-5.2	37.7	-8.0	-20.7	20.5*
O=C(Nc1ccc(Br)cc1)c1cccc(N2C(=O)CCC2=O)c1	-0.1	0.9	-0.1	-3.1	14.1*
O=C1[C@H]2[C@@H](c3ccc(F)cc3)N3C(=O)N(c4ccc(Br)cc4)C(=O)[C@@]3(Cc3ccccc3)[C@H]2C(=O)N1C1CCCCC1	-1.1	91.7*	0.3	8.1	6.7
O=C(CSc1nnc(-c2ccc(O)cc2)n1Cc1ccco1)c1ccccc1	1.1	0.2	-0.1	14.2	-0.9
COC(=O)C1CN(Cc2cn(Cc3ccc(OC)cc3)nn2)CCS(=O)(=O)N1Cc1ccc(F)cc1 (centres undefined)	-0.1	.	-0.1	1.5	.
Oc1ccccc1-c1nc(NCC2CCCO2)c2ccccc2n1 (centres undefined)	8.1	24.0	1.2	4.8	6.4
Cc1ccc(-c2cc(C(=O)Nc3ccc(S(=O)(=O)Nc4nccs4)cc3)c3ccccc3n2)c(C)c1	20.2*	13.9	0.0	40.4*	14.9*
O=C(CN(Cc1ccccc1)S(=O)(=O)c1ccccc1)N/N=C/c1ccccc1[N+](=O)[O-]	4.0	19.5	0.4	7.3	-7.1
Cc1ccc(C)c(-c2cc(C(=O)Nc3cccc(C(=O)O)c3)c3ccccc3n2)c1	1.9	0.1	-0.7	-1.7	-6.0
CCOC(=O)N1CCN(C(=O)C[C@H]2C[C@@]3(C(=O)OC)C(=C[C@H](COCc4ccccc4)O[C@@H]3C)N(Cc3ccc(Cl)cc3Cl)C2=O)CC1	2.4	.	0.7	7.3	.
CCOc1cc(/C=C2/NC(=O)N(Cc3ccccc3F)C2=O)ccc1O	-1.2	4.6	0.4	-5.1	30.2*
CCOc1ccc(NC(=O)Nc2ccc(NC(C)=O)cc2)cc1	-0.1	-15.3	0.0	-5.5	22.4*
CCC1=NN(C(=O)Cc2ccc([N+](=O)[O-])cc2)C(O)(C(C)(C)C)C1 (centres undefined)	-4.8	4.3	-0.1	-1.5	-0.4
COc1cc(C=Nn2c(-c3n[nH]c4c3CCC4)n[nH]c2=S)ccc1OCc1ccccc1	-0.3	.	0.2	-4.5	.
O=C1/C(=C/c2ccccc2)Oc2cc(OC(=O)N3CCOCC3)ccc21	-2.5	-10.5	-0.9	-9.2	20.5*
Nc1[nH]c2cc(Cl)ccc2c1C(=O)N1CCOCC1	0.6	.	0.9	-7.4	.
CCOc1ccc(-n2c(SCC(=O)Nc3ccc4cn[nH]c4c3)nnc2-c2ccc(C(C)(C)C)cc2)cc1	1.7	.	0.1	1.4	.
C=CCOc1ccc(/C=C/C(=O)OCC(=O)N2CCN(S(=O)(=O)c3ccc(C)cc3C)CC2)cc1	-5.2	2.3	0.5	-7.0	18.8*
